# Measurements reported in PubChem BioAssay (NCI).
# This is part of a sample that, as a whole, favours compounds with a hit. Of some 79,000 tested, about 15% had one in any assay. Unmarked numbers belong to inactive results. Activity calls are given as the source filed them. Cut-off read from the data, not from the text of the source: active = growth inhibition above about 70%; inactive = the rest.
# Assays:
# [1] = NCI Yeast Anticancer Drug Screen. Data for the rad50 strain (AID 155);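 note: 0% = growth of vehicle-only cultures of the same strain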; details: S. cerevisiae rad50 strain growth inhibition, stronger effect = higher value
# Outline: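 Readout: growth inhibition relative to vehicle-treated cultures. Compound exposure was carried out in a genetically defined yeast strain deficient in DNA damage repair.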
# [2] = NCI Yeast Anticancer Drug Screen. Data for the mec2-1 strain (AID 157); details: S. cerevisiae mec2-1 strain, stronger effect = higher value
# Outline: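 Yeast mec2-1 mutant treated with compound. Readout: growth inhibition vs vehicle controls.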
# [3] = NCI Yeast Anticancer Drug Screen. Data for the sgs1 mgt1 strain (AID 161);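 note: 0% = growth of cultures given vehicle only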; details: S. cerevisiae sgs1 mgt1 strain, stronger effect = higher value
# Outline: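 Test agents were incubated with a DNA-repair-mutant yeast strain. Growth was then read and compared against vehicle-treated controls.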
# [4] = NCI Yeast Anticancer Drug Screen. Data for the cln2 rad14 strain (AID 165);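 note: 0% = growth equal to vehicle treated cultures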; details: S. cerevisiae cln2 rad14 strain, stronger effect = higher value
# Outline: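 cln2 rad14 yeast strain; compound exposure; growth inhibition read vs vehicle controls.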
# [5] = NCI Yeast Anticancer Drug Screen. Data for the bub3 strain (AID 167); details: S. cerevisiae bub3 mutant strain, stronger effect = higher value
# Outline: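 Readout: yeast growth inhibition, expressed relative to vehicle-only wells. The test organism is a mutant strain from a panel with lesions in DNA repair or checkpoint genes.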
# [6] = NCI Yeast Anticancer Drug Screen. Data for the mlh1 rad18 strain (AID 175); details: S. cerevisiae mlh1 rad18 strain growth inhibition, stronger effect = higher value
# Outline: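 Yeast w/ defined DNA-repair lesions; compound exposure; growth vs vehicle controls → % inhibition.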
# [7] = at 5.0 µM (retest, dose inferred, filed as 0.5)
# [8] = at 50.0 µM (retest, dose inferred, filed as 5.0)
Compound,"growth inhibition [1, 7]","growth inhibition [1, 8]",growth inhibition ([1]; at 50.0 µM),"growth inhibition [2, 7]","growth inhibition [2, 8]",growth inhibition ([2]; at 50.0 µM),"growth inhibition [3, 7]","growth inhibition [3, 8]",growth inhibition ([3]; at 50.0 µM),"growth inhibition [4, 7]","growth inhibition [4, 8]",growth inhibition ([4]; at 50.0 µM),"growth inhibition [5, 7]","growth inhibition [5, 8]",growth inhibition ([5]; at 50.0 µM),"growth inhibition [6, 7]","growth inhibition [6, 8]",growth inhibition ([6]; at 50.0 µM)
C#Cc1cccc(N=Cc2cc(Cl)cc(Cl)c2O)c1,13%,90% (active),94.6% (active),8%,90% (active),94.3% (active),20%,97% (active),97.8% (active),-1%,91% (active),62.4%,-1%,80% (active),89.9% (active),20%,98% (active),97.2% (active)
COc1ccc(CCBr)cc1,-1%,-17%,14.7%,-23%,-13%,14%,-15%,-7%,22.2%,17%,-1%,0.5%,-17%,-7%,18.1%,-27%,-41%,15.2%
CCC(CC)C1(C(=O)OCCN(CC)CC)CCCCC1,1%,48%,72.5% (active),-1%,13%,5.8%,-2%,20%,45%,2%,9%,3.5%,-1%,48%,73% (active),4%,32%,43.2%
Cn1c(=O)c2c(nc([N+](=O)[O-])n2C)n(C)c1=O,2%,48%,74.6% (active),9%,39%,63.8%,4%,39%,76.9% (active),-2%,18%,45.6%,12%,75% (active),79.3% (active),0%,41%,68%
CC(C)(C)OC(=O)C(N(Cc1ccccc1)Cc1ccccc1)N(Cc1ccccc1)Cc1ccccc1,0%,14%,12.1%,2%,9%,20.6%,2%,17%,24.4%,3%,10%,-2.05%,0%,11%,4.75%,3%,22%,30.3%
CCOC(=O)C(Br)c1nc2ccccc2[nH]c1=O (stereo not given),2%,73% (active),68.3%,-10%,81% (active),74.2% (active),2%,96% (active),49.1%,2%,49%,28.7%,-7%,86% (active),81.6% (active),-5%,98% (active),92.2% (active)
CCCCCCCCCCNC(=O)C[n+]1cccc(C(=O)NCc2ccccc2)c1,8%,99% (active),99.5% (active),-1%,100% (active),99.7% (active),5%,100% (active),99.5% (active),14%,99% (active),98.8% (active),8%,99% (active),99.4% (active),11%,99% (active),99.5% (active)
O=C(CC(O)(C(F)(F)Cl)C(F)(F)Cl)CC(O)(C(F)(F)Cl)C(F)(F)Cl,94% (active),100% (active),99.1% (active),97% (active),100% (active),99.5% (active),93% (active),99% (active),99.5% (active),95% (active),99% (active),99.3% (active),91% (active),100% (active),99.6% (active),97% (active),100% (active),99.2% (active)
CCCc1nc2c(nc1C)C(=O)C=CC2=O,-101%,96% (active),96.5% (active),-37%,99% (active),97.5% (active),-46%,95% (active),81.6% (active),-44%,97% (active),86.5% (active),-53%,96% (active),97.1% (active),-80%,96% (active),98.3% (active)
O=S(=O)(OI(OI(OS(=O)(=O)C(F)(F)F)c1ccccc1)c1ccccc1)C(F)(F)F,58%,97% (active),89.2% (active),48%,98% (active),91.5% (active),44%,98% (active),91.7% (active),27%,92% (active),91.1% (active),65%,98% (active),91% (active),75% (active),97% (active),89.2% (active)
